Data as given in the supplement of paper PMC10849652.
Targets with a hit are over-represented here; the source holds about 7,900 in all. About 0.6% of all pairs of compound and target were hits. A number with no mark means an inactive call.

Assays:
Experiment in all cases: log2 fold change, soluble protein after heating vs DMSO (PISA); higher = thermal stabilisation; K562 cells, 10 uM, 30 min; active = over 0.2 and 3.5 SD of the protein, either way, in both replicates (recomputed)
[1] = compound: CS(=O)(=O)c1ccc(-c2cnc(N)c(C(=O)Nc3ccccc3)n2)cc1
Method in brief: (§1)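 K562 cells (2×10^6 cells/mL) were treated with 10 μM compound for 30 min, and aliquots were heated for 3 min over 48°C-58°C. Pooled aliquots were extracted in PBS with 0.5% NP-40 at 4°C, and the supernatant after 21,000xg for 90 min was measured by TMTpro 16plex LC-MS/MS with channel sums equalised. Reported thermal stability, relative to control samples and from duplicates, is a log2 fold change.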

crizotinib = compound: C[C@@H](Oc1cc(-c2cnn(C3CCNCC3)c2)cnc1N)c1c(Cl)ccc(F)c1Cl [crizotinib]
Method in brief: as §1

[2] = compound: C[C@@H]1COCCN1C2=NC(=NC(=C2)C3(CC3)S(=O)(=O)C)C4=C5C=CNC5=CC=C4
Method in brief: as §1

[3] = compound: C[C@H](C1=CC=C(C=C1)C(=O)NC2=C3C=CNC3=NC=C2)N
Method in brief: as §1

duvelisib = compound: C[C@H](Nc1ncnc2nc[nH]c12)c1cc2cccc(Cl)c2c(=O)n1-c1ccccc1 [duvelisib]
Method in brief: as §1

gandotinib = compound: Cc1cc(Nc2cc(CN3CCOCC3)c3nc(C)c(Cc4ccc(Cl)cc4F)n3n2)n[nH]1 [gandotinib]
Method in brief: as §1

tozasertib = compound: Cc1cc(Nc2cc(N3CCN(C)CC3)nc(Sc3ccc(NC(=O)C4CC4)cc3)n2)n[nH]1 [tozasertib]
Method in brief: as §1

[4] = compound: Cc1cc(SCc2sc(-c3ccc(C(F)(F)F)cc3)nc2C)ccc1OCC(=O)O
Method in brief: as §1

doramapimod = compound: Cc1ccc(-n2nc(C(C)(C)C)cc2NC(=O)Nc2ccc(OCCN3CCOCC3)c3ccccc23)cc1 [doramapimod]
Method in brief: as §1

ispinesib = compound: Cc1ccc(C(=O)N(CCCN)[C@@H](c2nc3cc(Cl)ccc3c(=O)n2Cc2ccccc2)C(C)C)cc1 [ispinesib]
Method in brief: as §1

Sequence of UniProt P62318 (P62318 whole entry, looked up): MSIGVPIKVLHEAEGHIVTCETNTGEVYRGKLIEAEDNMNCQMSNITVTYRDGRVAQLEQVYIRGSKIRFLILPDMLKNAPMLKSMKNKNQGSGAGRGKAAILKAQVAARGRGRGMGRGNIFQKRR
Sequence of UniProt P27105 (P27105 whole entry, looked up): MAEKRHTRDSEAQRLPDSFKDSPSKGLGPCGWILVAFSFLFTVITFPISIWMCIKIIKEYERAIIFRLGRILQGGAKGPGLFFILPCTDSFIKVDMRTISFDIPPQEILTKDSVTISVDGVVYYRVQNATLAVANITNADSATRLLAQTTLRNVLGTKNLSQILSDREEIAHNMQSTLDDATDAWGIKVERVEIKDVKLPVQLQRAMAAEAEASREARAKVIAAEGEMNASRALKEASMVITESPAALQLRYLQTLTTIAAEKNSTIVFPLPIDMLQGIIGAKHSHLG
Sequence of UniProt Q9UNL2 (Q9UNL2 whole entry, looked up): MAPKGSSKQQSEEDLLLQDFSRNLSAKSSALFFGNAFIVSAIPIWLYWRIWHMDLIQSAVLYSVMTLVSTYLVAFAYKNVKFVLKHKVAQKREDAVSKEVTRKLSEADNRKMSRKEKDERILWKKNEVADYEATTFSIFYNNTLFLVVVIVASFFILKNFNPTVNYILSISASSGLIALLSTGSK
Sequence of UniProt Q16629 (Q16629 whole entry, looked up): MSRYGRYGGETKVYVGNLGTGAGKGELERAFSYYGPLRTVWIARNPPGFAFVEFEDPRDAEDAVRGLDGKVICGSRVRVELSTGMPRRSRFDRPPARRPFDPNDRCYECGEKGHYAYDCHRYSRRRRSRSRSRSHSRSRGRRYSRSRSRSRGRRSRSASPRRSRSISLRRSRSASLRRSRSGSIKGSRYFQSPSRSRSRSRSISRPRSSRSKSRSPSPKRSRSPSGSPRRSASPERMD
Sequence of UniProt Q9NXE4 (Q9NXE4 whole entry, looked up): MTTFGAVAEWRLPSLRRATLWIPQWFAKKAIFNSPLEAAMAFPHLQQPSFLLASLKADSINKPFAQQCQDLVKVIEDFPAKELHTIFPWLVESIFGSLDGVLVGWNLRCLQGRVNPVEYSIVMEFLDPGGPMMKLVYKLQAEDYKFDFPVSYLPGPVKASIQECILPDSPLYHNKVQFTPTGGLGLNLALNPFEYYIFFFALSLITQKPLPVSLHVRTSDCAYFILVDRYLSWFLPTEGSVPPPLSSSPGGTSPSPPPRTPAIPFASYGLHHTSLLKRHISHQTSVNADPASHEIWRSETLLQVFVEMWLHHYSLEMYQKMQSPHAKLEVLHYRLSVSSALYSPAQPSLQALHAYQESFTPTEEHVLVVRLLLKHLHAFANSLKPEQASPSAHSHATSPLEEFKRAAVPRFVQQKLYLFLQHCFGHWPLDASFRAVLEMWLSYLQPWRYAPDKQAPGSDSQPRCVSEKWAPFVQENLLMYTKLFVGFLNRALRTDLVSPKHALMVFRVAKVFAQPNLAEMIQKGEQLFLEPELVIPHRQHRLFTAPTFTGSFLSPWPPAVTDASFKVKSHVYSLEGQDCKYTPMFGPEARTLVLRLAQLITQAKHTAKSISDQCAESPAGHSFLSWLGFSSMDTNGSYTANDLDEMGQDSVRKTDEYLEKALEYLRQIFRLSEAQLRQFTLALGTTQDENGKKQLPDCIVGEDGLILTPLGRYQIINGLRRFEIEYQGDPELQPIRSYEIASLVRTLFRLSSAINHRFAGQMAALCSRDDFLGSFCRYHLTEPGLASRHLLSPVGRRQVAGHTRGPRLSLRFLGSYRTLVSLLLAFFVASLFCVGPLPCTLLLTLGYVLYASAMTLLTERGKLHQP
Sequence of UniProt Q99805 (Q99805 whole entry, looked up): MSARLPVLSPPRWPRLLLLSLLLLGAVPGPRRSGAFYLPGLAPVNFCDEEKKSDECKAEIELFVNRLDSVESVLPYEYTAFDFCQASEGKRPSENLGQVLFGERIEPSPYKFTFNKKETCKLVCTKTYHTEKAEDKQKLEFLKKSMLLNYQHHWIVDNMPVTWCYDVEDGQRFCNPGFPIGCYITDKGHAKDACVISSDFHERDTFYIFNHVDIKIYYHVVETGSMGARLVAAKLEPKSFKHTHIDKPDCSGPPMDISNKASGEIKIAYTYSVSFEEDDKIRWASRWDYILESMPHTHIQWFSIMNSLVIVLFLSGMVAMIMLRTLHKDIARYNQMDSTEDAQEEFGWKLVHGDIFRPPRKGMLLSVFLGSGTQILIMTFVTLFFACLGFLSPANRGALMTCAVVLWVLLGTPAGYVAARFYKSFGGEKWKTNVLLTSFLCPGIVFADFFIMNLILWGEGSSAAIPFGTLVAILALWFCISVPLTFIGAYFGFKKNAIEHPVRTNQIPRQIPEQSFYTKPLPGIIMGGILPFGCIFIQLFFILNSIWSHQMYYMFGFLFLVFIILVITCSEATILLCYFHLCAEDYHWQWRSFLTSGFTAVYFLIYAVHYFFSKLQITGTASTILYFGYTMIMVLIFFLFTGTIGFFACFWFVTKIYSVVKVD
Sequence of UniProt Q13573 (Q13573 whole entry, looked up): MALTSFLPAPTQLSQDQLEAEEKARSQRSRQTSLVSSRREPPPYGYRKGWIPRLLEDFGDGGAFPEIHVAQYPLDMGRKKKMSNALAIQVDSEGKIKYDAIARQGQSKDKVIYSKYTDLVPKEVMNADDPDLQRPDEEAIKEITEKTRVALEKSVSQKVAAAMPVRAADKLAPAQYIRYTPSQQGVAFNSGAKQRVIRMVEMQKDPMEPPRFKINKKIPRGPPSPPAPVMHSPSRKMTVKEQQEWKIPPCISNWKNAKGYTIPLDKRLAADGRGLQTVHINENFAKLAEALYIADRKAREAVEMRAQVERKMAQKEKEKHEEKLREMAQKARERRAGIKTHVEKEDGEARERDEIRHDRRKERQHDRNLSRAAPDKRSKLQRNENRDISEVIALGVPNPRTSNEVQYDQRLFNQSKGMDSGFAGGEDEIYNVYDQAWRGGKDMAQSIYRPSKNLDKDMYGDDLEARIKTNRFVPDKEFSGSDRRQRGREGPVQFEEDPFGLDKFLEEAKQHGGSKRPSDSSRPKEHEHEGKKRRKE
Sequence of UniProt Q01085 (Q01085 whole entry, looked up): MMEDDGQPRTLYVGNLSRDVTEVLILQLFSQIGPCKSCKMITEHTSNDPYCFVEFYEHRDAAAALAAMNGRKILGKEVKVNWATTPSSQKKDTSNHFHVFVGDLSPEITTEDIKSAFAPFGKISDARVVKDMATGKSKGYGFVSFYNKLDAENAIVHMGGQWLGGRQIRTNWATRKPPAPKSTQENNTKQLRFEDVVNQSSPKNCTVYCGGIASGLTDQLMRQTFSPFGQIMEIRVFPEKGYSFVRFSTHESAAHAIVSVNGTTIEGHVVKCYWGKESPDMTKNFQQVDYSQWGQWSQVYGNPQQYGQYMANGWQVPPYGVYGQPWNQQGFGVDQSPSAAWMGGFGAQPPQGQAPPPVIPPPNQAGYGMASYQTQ
Sequence of UniProt O60271 (O60271 whole entry, looked up): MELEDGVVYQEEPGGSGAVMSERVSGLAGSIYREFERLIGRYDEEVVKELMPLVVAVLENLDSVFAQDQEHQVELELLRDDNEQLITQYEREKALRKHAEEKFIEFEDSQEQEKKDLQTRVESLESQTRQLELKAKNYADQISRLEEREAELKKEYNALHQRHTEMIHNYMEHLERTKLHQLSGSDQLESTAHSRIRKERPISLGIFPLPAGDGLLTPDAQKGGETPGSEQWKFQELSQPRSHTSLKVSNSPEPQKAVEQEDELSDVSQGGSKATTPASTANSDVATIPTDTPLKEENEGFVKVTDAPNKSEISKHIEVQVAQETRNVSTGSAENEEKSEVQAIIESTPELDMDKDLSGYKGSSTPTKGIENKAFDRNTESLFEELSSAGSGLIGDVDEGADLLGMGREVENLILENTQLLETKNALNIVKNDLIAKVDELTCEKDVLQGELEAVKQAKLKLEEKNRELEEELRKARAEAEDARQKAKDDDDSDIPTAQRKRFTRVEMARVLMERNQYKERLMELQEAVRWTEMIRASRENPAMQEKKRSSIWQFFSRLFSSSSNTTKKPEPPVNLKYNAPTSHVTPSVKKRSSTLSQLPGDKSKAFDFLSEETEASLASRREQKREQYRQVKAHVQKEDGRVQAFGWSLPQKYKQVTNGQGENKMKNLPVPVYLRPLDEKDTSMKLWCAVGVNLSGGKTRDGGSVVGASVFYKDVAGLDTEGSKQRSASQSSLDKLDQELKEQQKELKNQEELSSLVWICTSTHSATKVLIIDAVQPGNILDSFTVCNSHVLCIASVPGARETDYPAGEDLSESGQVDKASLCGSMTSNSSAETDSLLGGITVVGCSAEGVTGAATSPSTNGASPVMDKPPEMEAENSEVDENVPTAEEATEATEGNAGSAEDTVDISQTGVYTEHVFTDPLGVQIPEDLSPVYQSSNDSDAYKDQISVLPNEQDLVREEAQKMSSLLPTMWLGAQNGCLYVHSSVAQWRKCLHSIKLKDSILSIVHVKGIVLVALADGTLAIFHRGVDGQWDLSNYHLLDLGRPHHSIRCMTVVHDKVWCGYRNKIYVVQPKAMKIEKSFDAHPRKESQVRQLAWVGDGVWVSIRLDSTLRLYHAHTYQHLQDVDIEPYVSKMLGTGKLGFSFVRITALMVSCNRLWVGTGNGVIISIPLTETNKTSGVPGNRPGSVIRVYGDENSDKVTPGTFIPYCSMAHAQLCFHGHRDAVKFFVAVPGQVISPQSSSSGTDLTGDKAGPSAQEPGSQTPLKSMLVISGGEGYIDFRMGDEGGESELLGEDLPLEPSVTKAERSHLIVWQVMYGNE
Sequence of UniProt Q96CQ1 (Q96CQ1 whole entry, looked up): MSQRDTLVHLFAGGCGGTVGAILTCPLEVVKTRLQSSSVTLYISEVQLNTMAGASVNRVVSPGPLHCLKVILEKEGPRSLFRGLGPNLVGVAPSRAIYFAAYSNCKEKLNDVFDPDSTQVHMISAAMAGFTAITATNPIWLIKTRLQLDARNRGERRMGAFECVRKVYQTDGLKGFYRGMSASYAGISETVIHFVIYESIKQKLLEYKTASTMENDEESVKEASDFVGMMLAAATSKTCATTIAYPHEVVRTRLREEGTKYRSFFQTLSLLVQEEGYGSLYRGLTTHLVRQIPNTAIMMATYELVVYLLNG

Target	log2 fold change [1]	log2 fold change (crizotinib)	log2 fold change [2]	log2 fold change [3]	log2 fold change (duvelisib)	log2 fold change (gandotinib)	log2 fold change (tozasertib)	log2 fold change [4]	log2 fold change (doramapimod)	log2 fold change (ispinesib)
SMAP (UniProt O00193)	0.004	-0.06	-0.01	-0.082	0.017	-0.032	0	-0.03	0.023	-0.015
SUN1 isoform 9 (UniProt O94901)	-0.03	-0.067	-0.005	0.006	-0.059	-0.052	-0.047	-0.017	0.089	-0.324 (active)
THADA (UniProt Q6YHU6)	0.01	-0.168	0.05	0.018	0.046	-0.239 (active)	-0.052	0.083	0.001	-0.133
TEX264 (UniProt Q9Y6I9)	0.361	0.079	0.064	0.176	0.037	-0.059	0.113	-0.028	0.039	-0.016
SRC isoform 2 (UniProt P12931)	-0.248	-0.154	0.229	0.07	0.168	-0.056	-0.183	0.101	-0.052	-0.068
SRSF7 (UniProt Q16629)	-0.096	0.008	-0.311	0.045	-0.093	0.319	-0.005	-0.025	0.073	-0.089
STK4 (UniProt Q13043)	0.009	-0.01	0.032	0.036	0.068	0.043	-0.021	-0.004	-0.008	-0.03
STOM (UniProt P27105)	0.086	-0.005	-0.035	0.182	0.011	0.268	-0.015	0.01	-0.006	-0.29
TJP2 isoform 7 (UniProt Q9UDY2)	0.006	-0.026	0.064	-0.017	0.056	-0.089	0.071	0.071	0.068	-0.065
SMC5 (UniProt Q8IY18)	0.03	0.161	0.081	0.036	0.046	0.028	0.017	0.017	0.015	0.092
TBC1D24 (UniProt Q9ULP9)	0.018	-0.235	0.08	-0.014	0.04	-0.361	-0.119	0.073	0.061	-0.218
SPAG9 (UniProt O60271)	0.046	-0.056	-0.002	0.065	-0.017	-0.034	0.049	0.012	0.023	-0.188
SMPD4 isoform 4 (UniProt Q9NXE4)	-0.026	-0.215	0.005	0.01	0.091	-0.133	-0.086	0.025	0.002	-0.255
SLC25A36 (UniProt Q96CQ1)	0.016	0.067	-0.061	-0.011	0.195	0.313	-0.059	-0.089	-0.027	-0.021
ST6GAL1 (UniProt P15907)	-0.064	-0.189	-0.005	0.037	0.073	0.014	0.001	0.018	0.083	0.002
SSRP1 (UniProt Q08945)	-0.024	-0.018	0.144	-0.088	0.029	-0.029	0.087	0.072	-0.027	0.048
SSR3 isoform 2 (UniProt Q9UNL2)	0.021	-0.043	0.05	-0.458 (active)	0.012	0.281	0.003	-0.038	0.034	0.021
TFRC (UniProt P02786)	0.026	-0.283 (active)	0.012	-0.018	0.047	-0.011	-0.01	-0.023	-0.012	-0.059
TAX1BP1 (UniProt Q86VP1)	-0.001	-0.009	-0.058	0.042	0.168	0.156	0.152	0.069	0.062	-0.067
SMARCA5 (UniProt O60264)	-0.004	-0.073	0.273	0.161	0.025	-0.045	0.154	0.127	-0.052	-0.012
SNW1 (UniProt Q13573)	-0.035	0.068	-0.062	0.015	-0.016	0.045	-0.015	-0.045	0	-0.048
TERF2IP (UniProt Q9NYB0)	-0.021	0.085	-0.072	-0.099	0.016	0.028	0.108	0.005	-0.019	0.044
TIAL1 isoform 2 (UniProt Q01085)	0.008	-0.039	0.023	-0.014	0.006	-0.048	-0.023	0.046	-0.054	0.01
TM9SF2 (UniProt Q99805)	0.056	-0.754 (active)	-0.017	-0.049	0.064	0.008	0.028	0	0.007	-0.089
SUPT5H (UniProt O00267)	0.057	0.049	0.129	-0.057	0.084	-0.043	0	0.079	-0.043	0.02
SPTBN4 (UniProt Q9H254)	0.026	0.09	-0.024	0.098	0.007	-0.03	-0.039	-0.003	-0.03	0.06
STK25 (UniProt O00506)	0.04	-0.2	-0.011	-0.026	0.051	-0.074	-0.027	-0.001	0.019	-0.071
SNRPD3 (UniProt P62318)	-0.102	0.011	0.036	0.041	0.039	0.034	-0.035	-0.04	0.055	0.006
SUMO1 (UniProt P63165)	-0.125	0.06	-0.045	0.176	-0.137	0.064	0	-0.039	-0.038	0.039
